Data reported in the supplement of paper PMC9694430.

Experiments:
Test in all cases: thermal shift delta Tm vs DMSO control; higher = stronger stabilization (binding)
Details in all cases: 12.5 µM; protein concentration 2 µM
LOC_OS01G01410-cb001 = system: LOC_OS01G01410-cb001
Outline: (§1)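 The melting temperature shift given here is a triplicate mean, measured against protein that received only DMSO. Melting temperatures came from Boltzmann fits of differential scanning fluorimetry data on E. coli-expressed, purified rice kinase domain constructs. Each 19.5 μl well contained 2 μM kinase, 100 mM potassium phosphate pH 7.5, 150 mM NaCl, 10% glycerol, 5 × SYPRO Orange and compound in DMSO. Plates were scanned from 25°C to 95°C at 0.05°C/s.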

LOC_OS01G02750-cb003 = system: LOC_OS01G02750-cb003
Outline: as §1

LOC_OS01G10900-cb004 = system: LOC_OS01G10900-cb004
Outline: as §1

LOC_OS01G13800-cb001 = system: LOC_OS01G13800-cb001
Outline: as §1

LOC_OS01G14860-cb001 = system: LOC_OS01G14860-cb001
Outline: as §1

LOC_OS01G21960-cb002 = system: LOC_OS01G21960-cb002
Outline: as §1

LOC_OS01G39600-cb002 = system: LOC_OS01G39600-cb002
Outline: as §1

LOC_OS01G48390-cb002 = system: LOC_OS01G48390-cb002
Outline: as §1

LOC_OS01G51400-cb002 = system: LOC_OS01G51400-cb002
Outline: as §1

LOC_OS01G52050-cb004 = system: T1, LOC_OS01G52050-cb004
T1 sequence (whole entry): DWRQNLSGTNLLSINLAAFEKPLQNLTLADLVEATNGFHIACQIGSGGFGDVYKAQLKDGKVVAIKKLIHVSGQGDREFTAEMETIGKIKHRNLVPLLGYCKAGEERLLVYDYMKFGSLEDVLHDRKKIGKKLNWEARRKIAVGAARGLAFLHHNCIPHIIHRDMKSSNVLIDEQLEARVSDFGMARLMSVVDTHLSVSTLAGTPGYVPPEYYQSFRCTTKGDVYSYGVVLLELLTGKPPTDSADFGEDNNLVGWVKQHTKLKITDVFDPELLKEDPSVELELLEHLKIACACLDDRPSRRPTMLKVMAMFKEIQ
Outline: as §1

LOC_OS01G57100-cb003 = system: LOC_OS01G57100-cb003
Outline: as §1

LOC_OS01G60330-cb001 = system: LOC_OS01G60330-cb001
Outline: as §1

LOC_OS01G60700-cb002 = system: LOC_OS01G60700-cb002
Outline: as §1

LOC_OS01G63280-cb003 = system: LOC_OS01G63280-cb003
Outline: as §1

LOC_OS01G67340-cb003 = system: LOC_OS01G67340-cb003
Outline: as §1

LOC_OS01G70970-cb002 = system: LOC_OS01G70970-cb002
Outline: as §1

LOC_OS02G07810-cb001 = system: LOC_OS02G07810-cb001
Outline: as §1

LOC_OS02G08530-cb003 = system: LOC_OS02G08530-cb003
Outline: as §1

LOC_OS02G14120-cb001 = system: LOC_OS02G14120-cb001
Outline: as §1

LOC_OS02G17970-cb001 = system: LOC_OS02G17970-cb001
Outline: as §1

SMILES	thermal shift delta Tm (LOC_OS01G01410-cb001)	thermal shift delta Tm (LOC_OS01G02750-cb003)	thermal shift delta Tm (LOC_OS01G10900-cb004)	thermal shift delta Tm (LOC_OS01G13800-cb001)	thermal shift delta Tm (LOC_OS01G14860-cb001)	thermal shift delta Tm (LOC_OS01G21960-cb002)	thermal shift delta Tm (LOC_OS01G39600-cb002)	thermal shift delta Tm (LOC_OS01G48390-cb002)	thermal shift delta Tm (LOC_OS01G51400-cb002)	thermal shift delta Tm (LOC_OS01G52050-cb004)	thermal shift delta Tm (LOC_OS01G57100-cb003)	thermal shift delta Tm (LOC_OS01G60330-cb001)	thermal shift delta Tm (LOC_OS01G60700-cb002)	thermal shift delta Tm (LOC_OS01G63280-cb003)	thermal shift delta Tm (LOC_OS01G67340-cb003)	thermal shift delta Tm (LOC_OS01G70970-cb002)	thermal shift delta Tm (LOC_OS02G07810-cb001)	thermal shift delta Tm (LOC_OS02G08530-cb003)	thermal shift delta Tm (LOC_OS02G14120-cb001)	thermal shift delta Tm (LOC_OS02G17970-cb001)
Cc1cc(F)c(Nc2ncnc3cc(OCc4ccccc4)ccc23)cc1O	0.8 °C	2.62 °C	0.6 °C	0.61 °C	0.45 °C	1.56 °C	1.09 °C	1.2 °C	0.81 °C	0.77 °C	1.8 °C	0.94 °C	2.58 °C	1.25 °C	0.41 °C	0.6 °C	1.36 °C	1.46 °C	0.86 °C	1.59 °C
Cc1ccc(-n2nc(C(C)(C)C)cc2NC(=O)NCc2cc(F)ccc2Oc2ccc3c(cnn3CCO)c2)cc1 [Pexmetinib (ARRY-614)]	0.56 °C	1.41 °C	0.65 °C	-0.01 °C	0.85 °C	1.27 °C	0.75 °C	1.8 °C	0.36 °C	1.87 °C	1.23 °C	2 °C	0.83 °C	6.58 °C	0.87 °C	0.6 °C	0.69 °C	0.78 °C	4.57 °C	1.52 °C
CC(C)(C)c1cc(NC(=O)Nc2ccc(Oc3ccnc4[nH]c(=O)cnc34)cc2F)n(-c2ccccc2)n1	-0.24 °C	1.82 °C	0.63 °C	0.95 °C	6.67 °C	0.63 °C	0.19 °C	0.23 °C	0.46 °C	0.84 °C	1.77 °C	1.69 °C	1.38 °C	10.7 °C	0.45 °C	0.73 °C	0.8 °C	1.22 °C	4.49 °C	2.69 °C
Cn1cc(/C=C2\C(=O)Nc3cccnc32)c2ccccc21	3.9 °C	0.74 °C	1.42 °C	-0.51 °C	0.68 °C	1.44 °C	-0.03 °C	1.92 °C	0.44 °C	1.86 °C	1.08 °C	12.1 °C	1.27 °C	0.58 °C	2.54 °C	4.16 °C	1.32 °C	4.2 °C	3.15 °C	1.08 °C
CC(=O)Nc1cccc(-n2c(=O)n(C3CC3)c(=O)c3c(Nc4ccc(I)cc4F)n(C)c(=O)c(C)c32)c1	0.31 °C	1.28 °C	0.15 °C	0.06 °C	0.12 °C	0.5 °C	-0.55 °C	0.45 °C	0 °C	0.63 °C	1.39 °C	0.69 °C	0.72 °C	0.03 °C	-0.14 °C	0.12 °C	0.36 °C	1.99 °C	0.02 °C	-0.07 °C
CC1(C)OC(=O)C=C[C@]2(C)[C@H]3CC[C@@]4(C)[C@H](c5ccoc5)OC(=O)[C@H]5O[C@]54[C@]3(C)C(=O)C[C@@H]12 [Obacunone]	0.06 °C	0.16 °C	0.26 °C	0.37 °C	0.35 °C	0.13 °C	-0.45 °C	0.82 °C	-0.06 °C	3 °C	1.14 °C	0.6 °C	0.14 °C	0.26 °C	0.19 °C	0.13 °C	0.27 °C	0.44 °C	0.92 °C	0.03 °C
CCCCCCCCCCCCc1ccc(S(=O)(=O)Nc2nncs2)cc1	0.38 °C	0.24 °C	0.46 °C	0.29 °C	0.62 °C	1.26 °C	0.44 °C	0.62 °C	-0.04 °C	1.1 °C	2.08 °C	0.81 °C	0.86 °C	0.54 °C	-1.07 °C	0.27 °C	1.33 °C	0.91 °C	-0.22 °C	0.86 °C
c1cc(-c2cnn3cc(-c4ccc(OCCN5CCCCC5)cc4)cnc23)ccn1 [Dorsomorphin 2HCl]	4.71 °C	10.2 °C	8.66 °C	0.11 °C	2.59 °C	3 °C	7.6 °C	5.88 °C	0.21 °C	6.74 °C	-0.53 °C	4.55 °C	0.2 °C	1.5 °C	6.09 °C	8.77 °C	0.33 °C	2.18 °C	8.01 °C	-0.02 °C
COc1ccc([C@@H]2OC[C@H]3[C@@H]2CO[C@@H]3c2ccc(O[C@@H]3O[C@H](CO)[C@@H](O)[C@H](O)[C@H]3O)c(OC)c2)cc1OC [Forsythin]	0.23 °C	1.02 °C	0.51 °C	-0.29 °C	0.27 °C	0.16 °C	-0.84 °C	0.13 °C	0.31 °C	1.57 °C	0.47 °C	-0.03 °C	-0.08 °C	-0.19 °C	0.01 °C	0.21 °C	-0.9 °C	0.57 °C	0.19 °C	-0.6 °C
CO[C@H]1C[C@@H]2CC[C@@H](C)[C@@](O)(O2)C(=O)C(=O)N2CCCC[C@H]2C(=O)O[C@H]([C@H](C)C[C@@H]2CC[C@@H](OP(C)(C)=O)[C@H](OC)C2)CC(=O)[C@H](C)/C=C(\C)[C@@H](O)[C@@H](OC)C(=O)[C@H](C)C[C@H](C)/C=C/C=C/C=C/1C [Ridaforolimus (Deforolimus, MK-8669)]	0.73 °C	-1.9 °C	0.47 °C	0.18 °C	0.16 °C	0.07 °C	-0.26 °C	0.54 °C	-0.09 °C	0.11 °C	0.89 °C	1.16 °C	0.84 °C	0.17 °C	-0.64 °C	0.14 °C	0.4 °C	0.57 °C	0.4 °C	0.27 °C
N#CC1(c2ccc(NC(=O)c3cccnc3NCc3ccncc3)cc2)CCCC1 [Apatinib]	1.1 °C	0.48 °C	0.27 °C	0.11 °C	0.52 °C	0.5 °C	0.01 °C	0.55 °C	0.33 °C	0.12 °C	1.62 °C	0.33 °C	0.74 °C	5.6 °C	0.6 °C	0.01 °C	1.02 °C	0.96 °C	0.6 °C	-0.16 °C
Cc1ccc([N+](=O)[O-])cc1S(=O)(=O)N(C)/N=C/c1cnc2ccc(Br)cn12	1.6 °C	11.6 °C	7.32 °C	0.52 °C	8.02 °C	3.8 °C	1.85 °C	1.1 °C	0.2 °C	11.7 °C	3.41 °C	-0.03 °C	1.24 °C	1.7 °C	3.58 °C	4.2 °C	0.51 °C	6.04 °C	9.06 °C	1.2 °C
